TDP1 block: inhibitors of human tyrosyl-DNA phosphodiesterase TDP1; Potency, µM (highest dose often 130 µM), inactives show top-dose activity change, negative = inhibition, usual class: inhibitors; 0.28% of 350,000 active; Q9NUW8; recombinant TDP1, AlphaScreen DNA substrate cleavage; further: potency means the concentration at half of the fitted maximal effect; on the % scale 0 is the no-effect control and ±100 the full control effect; nearly all actives have a fitted effect of over 40% in size
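Here, a 5' biotin and 3' phosphotyrosine-FITC DNA oligonucleotide reports Tdp1 activity: intact substrate bridges AlphaScreen beads, while cleavage leaves a 3' phosphate and drops signal. All incubations at room temperature.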
WRN helicase inh-1: inhibitors of human WRN helicase. Q14191. WRN helicase unwinding, fluorescent forked duplex, kinetic. Potency, µM (doses to about 114 µM), inactives show at the top dose activity change, negative = inhibition, hits mostly inhibitors. 0.46% of 360,000 active. AID 651768; further: potency means the concentration at half of the fitted maximal effect; on the % scale 0 is the no-effect control and ±100 the full control effect; nearly all actives have a fitted effect of over 55% in size
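Kinetic fluorescence helicase assay: unwinding of a quenched forked DNA duplex (100 nM final) with 2 mM ATP final raises red fluorescence (525/598 nm). Compounds sat 15 min at room temperature with 20 nM WRN beforehand.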
PGK inhibitor: inhibitors of T. brucei phosphoglycerate kinase | P07378 | PGK/GAPDH coupled, Kinase-Glo luminescence, 60 min | Potency, µM (titrated, usually from 57.5 µM), for the others: at the highest dose activity change, negative = inhibition, actives largely listed as inhibitors | 0.043% of 380,000 active | AID 602233; further: potency means the concentration at half of the fitted maximal effect; on the % scale 0 is the no-effect control and ±100 the full control effect; nearly all actives have a fitted effect of over 60% in size
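Luminescent ATP detection (Kinase-Glo Plus) follows a 60-minute room-temperature incubation, with wells lacking PGK as controls. Buffer: 100 mM TEA (pH 7.6), 5 mM MgCl2, 0.01% Tween-20. Coupling enzyme GAPDH (100 nM final) supplies unstable 1,3-BPG in-well.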
FEN1 inh-1: inhibitors of human flap endonuclease 1 | P39748 | AID 588795 | 0.35% of 390,000 active | Potency, µM (series often up to 114 µM), without a hit: at the highest dose activity change, negative = inhibition, actives largely listed as inhibitors | Recombinant FEN1 flap cleavage, fluorescence, 15 min; further: potency means the concentration at half of the fitted maximal effect; on the % scale 0 is the no-effect control and ±100 the full control effect; nearly all actives have a fitted effect of over 65% in size
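Potency values derive from four-parameter Hill fits of normalized qHTS data. The reaction used 10 nM FEN1 preincubated 15 min at room temperature with compound, then 50 nM DNA substrate, read at 0 and 15 min.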
Tb PFK block: inhibitors of T. brucei phosphofructokinase. O15648. T. brucei PFK, ADP-Glo luminescence. Potency, µM (series often up to 57.5 µM), without a hit: at the top dose activity, negative = inhibition, usual class: inhibitors. 0.17% of 330,000 active;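 further: potency means the concentration at half of the fitted maximal effect; 0% = uninhibited 1x PFK enzyme wells and -100% = no-enzyme wells; nearly all actives have a fitted effect of over 60% in size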
Target sequence (O15648 whole entry, looked up): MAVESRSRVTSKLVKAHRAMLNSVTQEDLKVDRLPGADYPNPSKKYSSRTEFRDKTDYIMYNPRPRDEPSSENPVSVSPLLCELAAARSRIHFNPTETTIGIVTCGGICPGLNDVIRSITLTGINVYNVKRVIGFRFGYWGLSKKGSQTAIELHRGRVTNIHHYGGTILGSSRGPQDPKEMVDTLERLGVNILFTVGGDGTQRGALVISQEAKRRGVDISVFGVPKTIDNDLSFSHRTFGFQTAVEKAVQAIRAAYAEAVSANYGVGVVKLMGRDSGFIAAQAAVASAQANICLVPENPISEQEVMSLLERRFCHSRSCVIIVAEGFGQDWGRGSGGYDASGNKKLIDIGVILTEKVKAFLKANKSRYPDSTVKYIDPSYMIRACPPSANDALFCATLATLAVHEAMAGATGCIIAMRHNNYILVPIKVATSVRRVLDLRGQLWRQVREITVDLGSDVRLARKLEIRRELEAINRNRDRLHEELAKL
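In TEA buffer at pH 8.0 with 5 mM MgCl2, enzyme (1.25 nM) converted F6P (0.5 mM) and ATP (0.1 mM) for 45 min at room temperature. ADP product was read by luciferase luminescence.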
PI5P4Ka inh: blocks human PI5P4K alpha kinase activity; PI5P4Kalpha enzyme, ADP-Glo luminescence, 60 min; hits give low values; AID 652105; 1.2% of 330,000 active; max response, %; P48426; active means max response of -50% or lower; inconclusive means between -30% and -50%; inactive means -30% or higher; further: value at the top dose of about 77 µM; on the % scale 0 is the no-effect control and ±100 the full control effect
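Enzyme plus substrate dispensed, test compounds pinned in, then ATP (5 microM final) added. After 60 min at RT, ADP-Glo reagent 1 for 45 min and reagent 2 for 30 min preceded luminescence imaging.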
FEN1 inh-2: confirmation of human FEN1 inhibitors. shares compounds with FEN1 inh-1. FEN1 flap cleavage, TAMRA/BHQ2 fluorogenic DNA substrate. Potency, µM, usual class: inhibitors. 79% of 880 active; further: potency means the concentration at half of the fitted maximal effect; nearly all actives have a fitted effect of over 60% in size
WRN helicase inh-2: confirmation of human WRN helicase inhibitors. shares compounds with WRN helicase inh-1. WRN helicase DNA unwinding, fluorescence kinetic. Potency, µM (highest dose often 57.1 µM), inactives show at the top dose activity, negative = inhibition, most hits filed as inhibitors. 63% of 610 active. AID 720497; further: potency means the concentration at half of the fitted maximal effect; nearly all actives have a fitted effect of over 65% in size
TO DNA binding: counter-screen for WRN helicase inhibitors: DNA binding; Potency, µM (doses to about 57.1 µM), for the others: at the highest dose activity change, negative = inhibition, usual class: inhibitors; shares compounds with WRN helicase inh-1; 10% of 610 active; thiazole orange DNA binding displacement, fluorescence;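 further: drop in dye fluorescence marks compound binding to DNA; potency means the concentration at half of the fitted maximal effect; on the % scale 0 is the no-effect control and ±100 the full control effect; nearly all actives have a fitted effect of over 60% in size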
BLM helicase inh: BLM helicase inhibition, WRN selectivity check; Potency, µM (highest dose often 57.1 µM), for the others: at the top dose activity change, negative = inhibition, actives largely listed as inhibitors; 60% of 610 active; shares compounds with WRN helicase inh-1; Recombinant BLM helicase DNA unwinding, red fluorescence; further: potency means the concentration at half of the fitted maximal effect; nearly all actives have a fitted effect of over 60% in size
ADP-Glo interf: counter-screen for PI5P4K inhibitors: ADP-Glo detection interference, no enzyme; shares compounds with PI5P4Ka inh; ADP-Glo detection counter-screen, luciferase luminescence, no enzyme; Potency, µM (doses to about 76.9 µM), for inactives: at the highest dose activity change, negative = inhibition, most hits filed as inhibitors; 1,100 tested, under 10 active
* hit, by the source's call; i = inactive; u = inconclusive; x = no result shown; [ ] = dose if it differs, or a comment. Hits are enriched below; roughly 1.5% of the tested compounds scored in any of these assays. Unless noted, the call rests on the fitted dose curve; in most records, active means well fitted curve in the direction sought with a large enough effect; inconclusive means small, poorly fitted or top-dose-only effect, or another doubt; inactive means no such curve, though single readings can be large; an effect the other way counts as inactive or inconclusive.

SMILES	TDP1 block	WRN helicase inh-1	PGK inhibitor	FEN1 inh-1	Tb PFK block	PI5P4Ka inh	WRN helicase inh-2	TO DNA binding	BLM helicase inh	others
Cc1cc(NC(=O)CSc2cn(CCNC(=O)c3ccccc3)c3ccccc23)no1	2%	32µM*	7.1µM*	32µM*	1%	-76*	12µM*	-14%	3.4µM*	FEN1 inh-2=67*;ADP-Glo interf=0%
Oc1ccc(Nc2ccc3ccccc3c2)cc1	x	u	-8%	-3%	x	u	-23%	u	u
COc1ccc(CN2CC(=O)N(c3ccc(C)c(C)c3)C2=S)cc1OC	4%	u	-19%	u	0%	-87*	-8%	-4%	-4%
COc1cc(C(=O)NC2CCN(C)CC2)ccc1Nc1ncc2c(n1)N(C1CCCC1)CCC(=O)N2C(C)C	x	-3%	5%	-14%	x	6	x	x	x
CCO[C@H]1OC(C(=O)NCc2ccccc2)=C[C@@H](c2cn(C(C)=O)c3ccccc23)[C@@H]1CCCO	4%	-3%	10%	9%	-2%	-3	x	x	x
COc1ccc(-n2c(O)c(/C=N/NS(=O)(=O)c3ccc(C)cc3)c3ccccc3c2=O)cc1OC	8%	40µM*	-1%	-33%	-2%	-14	-23%	175%	u
O=C1C(=Cc2ccco2)CCC1=Cc1ccco1	x	3.5µM*	3.5µM*	8.9µM*	x	-84*	7.6µM*	2%	7.6µM*	FEN1 inh-2=17*
Cc1cccc(N=C2NC(=O)/C(=C/C=C/c3ccco3)S2)c1C	-2%	32µM*	u	45µM*	u	-80*	15µM*	27µM*	8.6µM*	FEN1 inh-2=76*
O=C(NC1CC1)c1ccc(NC(=O)C2CCCC2)cc1	x	-3%	7%	14%	x	-1	x	x	x
O=C(CNC(=O)C1CCCC1)OC(C(=O)Nc1cc(C(F)(F)F)ccc1Cl)c1ccccc1 (centres undefined)	1%	x	x	x	x	x	x	x	x
O=C(O)c1ccc(NS(=O)(=O)c2ccc3c(c2)C2C=CCC2C(c2ccccc2F)N3)cc1 (centres undefined)	x	35µM*	-2%	40µM*	u	-51*	x	x	x	FEN1 inh-2=30*;ADP-Glo interf=-3%
CC1CCCC(C)N1C(=O)COC(=O)CNC(=O)c1ccccc1 (centres undefined)	0%	-10%	i	-6%	8%	-4	x	x	x	ADP-Glo interf=-1%
CN(C)CC(O)Cn1c2ccc(Br)cc2c2cc(Br)ccc21 (centres undefined)	7%	x	x	x	x	x	x	x	x
Cc1cn2c(N)c(/C=C3\C=Nc4ccccc43)c(=O)nc2s1	-2%	5%	i	-8%	-5%	-13	x	x	x
COc1cc2cc(-c3ccc(O)cc3O)nc(C)c2cc1OC	x	-20%[11.6 µM]	i	u	-1%	-5	x	x	x	FEN1 inh-2=u
Cc1ccc(-c2csc(NS(=O)(=O)c3cccc(F)c3)n2)o1	-1%	32µM*	-6%	-23%	3%	-68*	24µM*	-29%	u	ADP-Glo interf=2%
COc1cccc(C)c1NC(=O)C(OC(=O)CNC(=O)c1ccccc1)c1ccccc1 (centres undefined)	1%	x	x	x	x	x	x	x	x
O=C(Cc1ccccc1)NCCSCc1ccc(Cl)cc1	-8%	-6%	-5%	-10%	-1%	2	x	x	x
CN(c1ccccc1)c1ccc(/C=C(\CCC(=O)O)c2nc3ccccc3s2)cc1[N+](=O)[O-]	6%	27µM*	u	u	0%	u	22µM*	27µM*	8.6µM*	FEN1 inh-2=67*
O=C(Nc1cccc(S(=O)(=O)NC2=NCCC2)c1)c1cc(-c2ccco2)nc2ccccc12	x	u	u	u	-6%	-75*	x	x	x	FEN1 inh-2=76*;ADP-Glo interf=-4%
c1ccc2c(c1)cnc1ccccc12	x	-23%	-5%	-3%	-4%	3	x	x	x
COc1ccc(N=Nc2ccc(N)nc2N)cc1	9%	-12%	-7%	3%	3%	-15	x	x	x
Nc1cc(=O)[nH]c2c1CCC2	x	x	x	-2%	x	x	x	x	x
Cn1cncc1CNc1ncnc2ccc(-c3ccc4c(c3)OCO4)cc12	5%	x	x	x	x	x	x	x	x	FEN1 inh-2=u
Cc1noc(C)c1S(=O)(=O)N(C)C[C@H]1Oc2c(NC(=O)NC3CCCCC3)cccc2C(=O)N([C@H](C)CO)C[C@@H]1C	0%	8%	-6%	-2%	6%	0	x	x	x
SMILES	TDP1 block	WRN helicase inh-1	PGK inhibitor	FEN1 inh-1	Tb PFK block	PI5P4Ka inh	WRN helicase inh-2	TO DNA binding	BLM helicase inh	others
C=CCn1c(SCC(=O)c2ccc(O)c(O)c2)nnc1-c1ccc(C)cc1	-11%	u	-10%	13%	-5%	-3	19µM*	-5%	u
O=C(Nc1ccc2nc(-c3ccc4nc[nH]c4c3)[nH]c2c1)c1cccs1	-9%	40µM*	i	45µM*	23%	u	22µM*	-17%	24µM*	FEN1 inh-2=u
CCN(CC)CC(=O)Nc1cccc2c1C(=O)c1ccccc1C2=O	5%	4%	-3%	-6%	1%	1	x	x	x
COc1ccc(COC(=O)N/N=C2/C[C@@H](O)[C@@H](O)[C@@H]3[C@@H]4C(=O)N(Cc5ccccc5)C(=O)[C@H]4CC[C@H]23)cc1	7%[21 µM]	x	x	x	x	x	x	x	x
O=C(Cc1ccc(OCCc2ccccc2)cc1)NO	x	x	x	4%	x	x	x	x	x
CCn1cnc2sc(-c3ccccc3)cc2c1=O	10%	4%	4%	1%	0%	0	x	x	x
Cc1cccc(OCCCn2ccnc2)c1	3%	2%	i	1%	-3%	x	x	x	x
